Measurements from PubChem BioAssay.
“And” between values parts separate entries of the source, which are not always exact repeats. Identical values can stand only once. Results filed as inconclusive are left out. The source made the active and inactive calls. Unless noted, no cut-off is given here; in the data, nearly all actives have AC50 up to about 26 µM.

Columns and labels:
[1] = circadian clock period modulators, cell-based, LOPAC library, luminescence reporter (AID 2774; call rule not given here;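 note: values are relative to mean of DMSO wells on each plate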); conditions: circadian reporter cells, at 7 µM, actives lie on both sides
[2] = system: Hepatitis C virus NS3 helicase; experiment: HCV NS3 helicase inhibitors, primary screen, biochemical, fluorescence polarization, LOPAC1280 library (AID 687035; in the data active = inhibition above about 37%); conditions: Purified HCV NS3 helicase, Cy5-dT15 ssDNA binding fluorescence polarization; stronger effect = higher value; concentration not given here
[3] = Cy5 fluorescence quenching or enhancement artefacts, artefact control for HCV NS3 helicase inhibitor project, biochemical, LOPAC1280 (AID 687037; call rule not given here); conditions: Cy5-DNA-NS3h complex fluorescence interference counterscreen
[4] = system: Aerobactin synthetase IucA (Klebsiella pneumoniae, hypervirulent); experiment: IucA enzyme inhibition, biochemical, LOPAC library, absorbance readout (AID 1346212; call rule not given here;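 note: 100% = no compound wells and 0% = no enzyme wells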); conditions: IucA enzyme assay, absorbance (OD) readout; stronger effect = lower value;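 tested at 8 µM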
[5] = growth inhibition of DIPG glioma cells, dose response, cell-based, SU-DIPG-XVII, MIPE5.0, CellTiter-Glo, qHTS (AID 1347060); conditions: SU-DIPG-XVII viability, CellTiter-Glo ATP luminescence;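 for AC50: cells exposed to compound for 48 hours before viability readout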
[6] = growth inhibition of DIPG glioma cells, dose response, cell-based, SU-DIPG-XIII, MIPE4.0, CellTiter-Glo, qHTS (AID 1347061; cut-off not given, nearly all actives have AC50 up to about 37 µM;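 note: cells exposed to compound for 48 hours before readout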); conditions: SU-DIPG-XIII viability, CellTiter-Glo ATP luminescence
[7] = growth inhibition of DIPG glioma cells, dose response, cell-based, JHH-DIPG-1, MIPE4.0, CellTiter-Glo, qHTS (AID 1347062; cut-off not given, nearly all actives have AC50 up to about 27 µM;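 for AC50: cells exposed to compound for two days before readout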); conditions: JHH-DIPG-1 viability, CellTiter-Glo ATP luminescence
[8] = growth inhibition of DIPG glioma cells, dose response, cell-based, SU-DIPG-IV, MIPE4.0, CellTiter-Glo, qHTS (AID 1347063; cut-off not given, nearly all actives have AC50 up to about 30 µM;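 note: compound exposure lasted 48 hours before the viability readout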); conditions: SU-DIPG-IV viability, CellTiter-Glo ATP luminescence
[9] = growth inhibition of DIPG glioma cells, dose response, cell-based, SU-DIPG-XIII, MIPE5.0, CellTiter-Glo, qHTS (AID 1347064; cut-off not given, nearly all actives have AC50 up to about 23 µM;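 for AC50: cells exposed to compound for 48 hours before the viability read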); conditions: SU-DIPG-XIII viability, CellTiter-Glo ATP luminescence
[10] = viability loss in pontine glioma line – cell-based, SU-DIPG-XXV, MIPE5.0, CellTiter-Glo, qHTS, dose response (AID 1347065); conditions: CellTiter-Glo ATP luminescence;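 note: cells exposed to compound for 48 hours before ATP readout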
[11] = SU-DIPG-VI glioma cell viability, MIPE4.0 library, CellTiter-Glo luminescence, qHTS (AID 1347066; cut-off not given, nearly all actives have AC50 up to about 30 µM;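 note: cells exposed to compound for 48 hours before readout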); conditions: CellTiter-Glo ATP luminescence
[12] = JHH-DIPG-1 glioma cell viability, MIPE5.0 library, CellTiter-Glo luminescence, qHTS (AID 1347067); conditions: JHH-DIPG-1 glioma viability, CellTiter-Glo ATP luminescence;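 note: cells exposed to compound for 48 hours before readout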
[13] = SU-DIPG-XXV glioma cell viability, MIPE5.0 library, qHTS (AID 1347068; cut-off not given, nearly all actives have IC50 up to about 30 µM;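 for IC50: cells exposed to compound for 48 hours before viability readout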)
[14] = sensitizers of A549 cells to miR-34 induction, primary screen, imaging, A549 dox-inducible miR-34, nuclei and caspase counts (AID 1347080;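 active = compounds whose cell count with miR-34 switched on is under 0.7 times the count with it off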); conditions: A549 miR-34 inducible, Hoechst nuclei count, 48 h
[15] = survival rescue of mitochondrial mutant cells in low glucose, primary screen, MELAS cybrids, Rieske KO mouse fibroblasts, CellTiter-Glo (AID 1508586;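 active = mean z-score across replicates of 1.96 or higher in either the MELAS or the Rieske mutant cell line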;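 note: z relative to plate mean and SD of compound and empty wells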)
[16] = modifiers of HSF1 nuclear foci, imaging, Selleck Cancer Library (AID 1347162; in the data active = plate-normalised HSF1 focus index below about 0.46); conditions: human cells, at 10 µM; SSMD: measured here: HSF1 foci SSMD mean; cell count: measured here: cell number; plate-normalised HSF1 focus index: stronger effect = lower value
[17] = stronger effect = lower value, cell number ratio, induced over uninduced
[18] = measured here: relative caspase fold change +Dox/-Dox
[19] = measured here: total cells with miR-34 induction, stronger effect = lower value
[20] = measured here: total cells without miR-34 induction
[21] = MELAS cybrid survival, CellTiter-Glo 48 h, stronger effect = higher value
[22] = Rieske KO mouse fibroblast survival, CellTiter-Glo 72 h

N[C@@H](CCl)C(=O)O
inactive: period change [1] 0.125 h | inhibition [2] -3% | fluorescence ratio (interference) [3] 1 | remaining activity [4] 104%

CCc1c(C(=O)C(N)=O)c2c(OCC(=O)O)cccc2n1Cc1ccccc1
inactive: outcome [5] | outcome [6] | outcome [7] | outcome [8] | outcome [9] | outcome [10] | outcome [11] | outcome [12] | outcome [13] | fold change [14, 17] 0.89 | z-score [15, 21] -0.413
0.396: z-score [15, 22]
7750: cell count [14, 19]
1.11: fold change [14, 18]
8710: cell count [14, 20]

Cc1[nH]nc2ccc(-c3cncc(OC[C@@H](N)Cc4c[nH]c5ccccc45)c3)cc12
active: AC50 [5] 833 nM | AC50 [6] 4.69 µM | AC50 [7] 590 nM | AC50 [8] 3.72 µM | AC50 [9] 742 nM | AC50 [10] 742 nM | AC50 [11] 14.8 µM | AC50 [12] 525 nM | IC50 [13] 1.86 µM

O=C(Oc1ccc([N+](=O)[O-])cc1)N1CCC(C(O)(c2ccc3c(c2)OCO3)c2ccc3c(c2)OCO3)CC1
5850 and 9460: cell count [14, 20]
6030 and 8340: cell count [14, 19]
inactive: outcome [5] | outcome [6] | outcome [7] | outcome [8] | outcome [9] | outcome [10] | outcome [11] | outcome [12] | outcome [13] | fold change [14, 17] 1.03 and 0.881 | plate-normalised HSF1 focus index [16] 1.2 | z-score [15, 21] -0.115
6730: cell count [16]
3.32: SSMD [16]
1.13 and 1: fold change [14, 18]
-0.259: z-score [15, 22]
